Screens from PubChem BioAssay.
NS1 inh: qHTS Assay for Inhibitors of Influenza NS1 Protein Function; 0.4% of 270,000 active; Potency, µM (top dose mostly 46.1 µM); AID 2326, 2010; calls by dose curve; also: actives are rising curves; nearly all actives have a fitted effect of over 50% in size
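S. cerevisiae expressing influenza A NS1, grown in glucose, washed, then diluted 1:100 into pH 6.0 -URA galactose medium with 23 nl compound. Growth recovery read as OD600; NS1-free strain serves as control.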
Giardia FBPA inh: qHTS Assay for Inhibitors of Fructose-1,6-bisphosphate Aldolase from Giardia Lamblia. purified Giardia FBPA. AID 2451, 2010. Potency, µM (series often up to 59.6 µM), hits mostly inhibitors. 0.71% of 290,000 active; also: nearly all actives have a fitted effect of over 55% in size
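40 nM FBPA preincubated 10 min at RT with compound (up to 57.5 uM final), then substrate plus GAPDH/TPI/NAD/arsenate coupling and diaphorase/resazurin added. Fluorescence read after 20 min at RT, 525/598 nm.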
LmPK inhibitor: qHTS Assay for Inhibitors of Leishmania Mexicana Pyruvate Kinase (LmPK) | Potency, µM (top dose mostly 57.5 µM), usual class: inhibitors | 0.37% of 290,000 active | AID 1721, 2009 | Q27686 | purified LmPK, Kinase-Glo ATP luminescence, 1 h
Target sequence (Q27686 whole entry, looked up): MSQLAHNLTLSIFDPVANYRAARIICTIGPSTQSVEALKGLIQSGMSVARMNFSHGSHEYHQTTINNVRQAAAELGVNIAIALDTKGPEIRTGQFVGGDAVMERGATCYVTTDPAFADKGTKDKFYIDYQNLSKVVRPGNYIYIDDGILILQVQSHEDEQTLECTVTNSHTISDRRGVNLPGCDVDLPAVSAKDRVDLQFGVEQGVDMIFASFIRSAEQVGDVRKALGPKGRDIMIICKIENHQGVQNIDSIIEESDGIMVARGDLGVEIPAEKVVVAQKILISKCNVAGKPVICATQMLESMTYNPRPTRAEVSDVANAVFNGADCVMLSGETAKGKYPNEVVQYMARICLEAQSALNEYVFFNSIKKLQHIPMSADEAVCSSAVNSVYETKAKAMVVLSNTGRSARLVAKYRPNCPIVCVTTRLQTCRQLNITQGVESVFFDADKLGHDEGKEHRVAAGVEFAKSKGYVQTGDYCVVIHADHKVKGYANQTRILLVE
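Screened at intermediate enzyme activity to detect both inhibitors and activators: LmPK at 0.1 nM, with a 0.5 nM enzyme column as activation reference. PEP 0.5 mM, ADP 0.1 mM; ATP detected by luminescence after 1 h.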
Cycloheximide cs: Cycloheximide Counterscreen for Small Molecule Inhibitors of Shiga Toxin; cell reporter, cycloheximide protein synthesis inhibition counterscreen; 12% of 300,000 active; AID 2314, 2010; max response, %; in the data active = max response mostly above about 13%, no sharp cut-off; inactive = mostly below about 14%; also: read at 38.3 µM for the half of the compounds with a filed dose
Shiga toxin inh: A qHTS for Small Molecule Inhibitors of Shiga Toxin. Vero cells, Shiga toxin protein synthesis inhibition reporter. inhibition, % at 38.7 µM. 9.2% of 290,000 active. AID 2315, 2010; in the data active = inhibition mostly above about 28%, no sharp cut-off; inactive = mostly below about 43%
Numbers stand for hits; [ ] = remark or other dose. Hits are enriched below; roughly 14% of the tested compounds scored in any of these assays. Unless noted, calls follow the shape of the dose curve; as a rule, active = well fitted curve in the direction sought with a large enough effect; inconclusive = small, poorly fitted or top-dose-only effect, or another doubt; inactive = no such curve, though single readings can be large; an effect the other way counts as inactive or inconclusive.

Screening O=C(NC(=S)Nc1ccc(S(=O)(=O)N2CCCC2)cc1)c1cccs1 returned NS1 inh inactive, Giardia FBPA inh inconclusive, LmPK inhibitor inactive, Cycloheximide cs inactive and Shiga toxin inh inactive.
Screening O=C(Nc1sc2c(c1C(=O)O)CCC2)c1ccccc1Cl returned NS1 inh inactive, Giardia FBPA inh inactive, LmPK inhibitor inactive and Cycloheximide cs inactive.
For CCOc1ccc(C(C)=O)cc1COc1ccc(C)nc1[N+](=O)[O-] the results were NS1 inh inactive, Giardia FBPA inh inactive, LmPK inhibitor inactive, Cycloheximide cs inactive and Shiga toxin inh inactive.
Screening O=C(O)COc1ccccc1/C=N/NC(=O)c1cccc(S(=O)(=O)N2CCOCC2)c1 returned Giardia FBPA inh inconclusive, LmPK inhibitor inactive, Cycloheximide cs inactive and Shiga toxin inh inactive.
COc1ccc(NC(=O)N2CCN(S(C)(=O)=O)CC2)c(OC)c1 was read as NS1 inh inactive, Giardia FBPA inh inactive, LmPK inhibitor inactive, Cycloheximide cs inactive and Shiga toxin inh inactive.
For Clc1ccc(SCc2cn3ccsc3n2)cc1 the results were NS1 inh inactive, Giardia FBPA inh inactive, LmPK inhibitor inactive, Cycloheximide cs 51 and Shiga toxin inh inactive.
For C=CCc1ccc(OCc2ccc(C(=O)OC)o2)c(OC)c1 the results were NS1 inh inactive, Giardia FBPA inh inactive, LmPK inhibitor inactive, Cycloheximide cs 63 and Shiga toxin inh 87.
Screening COc1cc2c(cc1OC)CN(C(=O)c1ccc(OC)c(S(=O)(=O)N3CCOCC3)c1)CC2 returned NS1 inh inactive, Giardia FBPA inh inactive, LmPK inhibitor inactive, Cycloheximide cs 24 and Shiga toxin inh inactive.
For Cn1ncc([N+](=O)[O-])c1C(=O)Nc1ccc(C2CCCCC2)cc1 the results were Giardia FBPA inh inactive, LmPK inhibitor inactive, Cycloheximide cs 26 and Shiga toxin inh inactive.
For O=C1CC(c2ccc(O)c(O)c2)Oc2c1ccc(O)c2O (stereo unspecified) the results were NS1 inh inactive, Giardia FBPA inh inconclusive, LmPK inhibitor inactive, Cycloheximide cs inactive and Shiga toxin inh inactive.
For CCc1cccc2cc(C(O)CNC(C)(C)C)oc12 (stereo unspecified) the results were Giardia FBPA inh inactive, Cycloheximide cs inactive and Shiga toxin inh inactive.
COc1ccc(C(=O)c2ccc(OC)c(N)c2)cc1N was read as NS1 inh inactive, Giardia FBPA inh inactive, LmPK inhibitor inactive, Cycloheximide cs 50.3 and Shiga toxin inh 122.4.
`Cc1nn(-c2ccccc2)c(/N=C/c2ccccc2O)c1-c1ccccc1` gave NS1 inh inactive, Giardia FBPA inh inactive, LmPK inhibitor inactive, Cycloheximide cs 79.8 and Shiga toxin inh active.
For Cn1c(SCc2nc(-c3ccccc3)no2)nnc1-c1ccco1 the results were NS1 inh inactive, Giardia FBPA inh inactive, LmPK inhibitor inactive, Cycloheximide cs inactive and Shiga toxin inh inactive.
For COc1ccc(C2/C=C\CN(CC3CCCCC3)C(Cc3ccccc3)C(=O)N2Cc2ccc(F)cc2)cc1 (stereo unspecified) the results were Giardia FBPA inh inactive, Cycloheximide cs inactive and Shiga toxin inh inactive.
For Cc1cc(C(F)(F)F)nc(SCC(=O)NC2CCCCC2)n1 the results were NS1 inh inactive, Giardia FBPA inh inactive, LmPK inhibitor inactive, Cycloheximide cs inactive and Shiga toxin inh inactive.
For CC(C)/C=C1\CC/C(=C\c2ccc(N(C)C)cc2)C1=O the results were NS1 inh inactive, Giardia FBPA inh inactive, LmPK inhibitor inactive, Cycloheximide cs 35.5 and Shiga toxin inh 77.1.
Cn1cc(-c2nnc(-c3ccccc3)o2)c2ccccc21 was read as NS1 inh inactive, Giardia FBPA inh inactive, LmPK inhibitor inactive, Cycloheximide cs 58.6 and Shiga toxin inh 146.1.
O=C1CCCC/C1=C/Nc1ccc2c(c1)OCO2 was read as NS1 inh inactive, Giardia FBPA inh inconclusive, LmPK inhibitor inactive, Cycloheximide cs 30 and Shiga toxin inh 109.
For O=C(NCC1CCCO1)c1cc2ccccc2[nH]1 (stereo unspecified) the results were NS1 inh inactive, Giardia FBPA inh inactive, LmPK inhibitor inactive, Cycloheximide cs 15.1 and Shiga toxin inh 120.9.
Cc1cc(OCC(=O)NNC(=O)c2cccnc2)cc(C)c1Cl was read as NS1 inh inactive, LmPK inhibitor inactive, Cycloheximide cs inactive and Shiga toxin inh inactive.
For COc1cc(/C=C(\C#N)C(=O)Nc2ccccn2)ccc1O the results were NS1 inh inactive, Giardia FBPA inh inconclusive, LmPK inhibitor inactive, Cycloheximide cs 19.1 and Shiga toxin inh 51.6.
Screening O=C(NC(=O)N1CCN(c2ccccc2)CC1)c1ccc(Cl)cc1 returned NS1 inh inactive, Giardia FBPA inh inactive, LmPK inhibitor inactive, Cycloheximide cs 42 and Shiga toxin inh active.
c1ccc(-c2noc(-c3ccc4ccccc4c3)n2)nc1 was read as NS1 inh inactive, Giardia FBPA inh inactive, LmPK inhibitor 6.3µM, Cycloheximide cs inactive and Shiga toxin inh inactive.
`O=C(COC(=O)c1cc(=O)[nH]c2ccccc12)Nc1nc(-c2ccccc2)cs1` gave NS1 inh inactive, Giardia FBPA inh inactive, LmPK inhibitor inactive, Cycloheximide cs inactive and Shiga toxin inh inactive.
Cc1ccc(N=Nc2c(O)c3ccccc3[nH]c2=O)c(S(=O)(=O)N(C)C)c1 was read as NS1 inh inactive, Giardia FBPA inh inactive, LmPK inhibitor inactive, Cycloheximide cs 38.1 and Shiga toxin inh 42.8.
O=C(CC(=O)Nc1ccc(F)cc1F)Nc1ccc(F)cc1F was read as NS1 inh inactive, Giardia FBPA inh inactive, LmPK inhibitor inactive, Cycloheximide cs inactive and Shiga toxin inh inactive.
Screening COc1ccc(N2CCN(Cc3cc4c(cc3Br)OCCO4)CC2)cc1 returned NS1 inh inactive, Giardia FBPA inh inactive, LmPK inhibitor inactive, Cycloheximide cs inactive and Shiga toxin inh inactive.
Screening O=C(/C=C/c1ccc(O)cc1)c1ccccc1O returned Giardia FBPA inh inactive.
`O=C(NC1CCCCC1)C1(S(=O)(=O)c2ccc(Cl)cc2)CC1` gave NS1 inh inactive, Giardia FBPA inh inactive, LmPK inhibitor inactive, Cycloheximide cs inactive and Shiga toxin inh inactive.
For O=C(N/N=C/c1ccc[nH]1)c1ccccc1O the results were NS1 inh inactive, Giardia FBPA inh inconclusive, LmPK inhibitor inactive, Cycloheximide cs 37 and Shiga toxin inh 40.
Screening COc1ccc2oc3ccccc3c(=O)c2c1 returned NS1 inh inactive, Giardia FBPA inh inactive, LmPK inhibitor inactive, Cycloheximide cs inactive and Shiga toxin inh inactive.
`CC(C)CN1CC[C@@]2(CCCN(C(=O)c3cnccn3)C2)C1` gave Giardia FBPA inh inactive.
`O=Cc1ccc(-n2cncn2)cc1` gave NS1 inh inactive, Giardia FBPA inh inactive, LmPK inhibitor inactive, Cycloheximide cs inactive and Shiga toxin inh inactive.
